Experimental data reported in PubChem BioAssay (NCATS).
Results filed as inconclusive are left out. Calls of active or inactive are those of the source. Calls come from the whole dose curve; as a rule, active = well fitted curve in the direction sought with a large enough effect; inconclusive = small, poorly fitted or top-dose-only effect, or another doubt; inactive = no such curve, though single readings can be large; an effect the other way counts as inactive or inconclusive.

How the values were obtained:
[1] = biological target: Tyrosyl-DNA phosphodiesterase 1 (Homo sapiens) (UniProt Q9NUW8); experiment: Confirmation Assay for Inhibitors of Tyrosyl-DNA Phosphodiesterase (TDP1) (AID 489007); conditions: recombinant human TDP1 enzymatic activity, dose-response; note: potency is the fitted concentration of half-maximal effect; nearly all actives have a fitted effect of over 40% in size
Procedure, shortened: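 AlphaScreen read-out: streptavidin donor and anti-FITC acceptor beads (10 ug/ml) bind intact substrate, so Tdp1 removal of tyrosine-FITC lowers signal. Enzyme 1 nM, substrate 15 nM, 5 min reaction at room temperature after 15 min compound preincubation.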

[2] = biological target: Rap guanine nucleotide exchange factor 3 (Homo sapiens) (UniProt O95398); experiment: Confirmatory qHTS for agonist of cAMP-regulated guanine nucleotide exchange factor 3 (EPAC1) (AID 1645881); conditions: EPAC1 Rap1B BODIPY-GDP exchange fluorescence; series mostly up to 154 µM;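 note: EPAC1 catalysed release of BODIPY-GDP from Rap1B seen as fluorescence loss; 100% = effect of cAMP agonist control; nearly all actives have a fitted effect of over 75% in size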
[3] = biological target: Rap guanine nucleotide exchange factor 4 (Homo sapiens) (UniProt Q8WZA2); experiment: Confirmatory qHTS for agonist of cAMP-regulated guanine nucleotide exchange factor 4 (EPAC2) (AID 1645884); conditions: EPAC2 GEF activity, Rap1B-BODIPY-GDP fluorescence; series mostly up to 154 µM;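 note: nucleotide exchange releases bodipy-GDP from Rap1 and this lowers its fluorescence; % is set by controls: 0 for no effect and ±100 for the full control effect; nearly all actives have a fitted effect of over 65% in size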
[4] = biological target: Rap guanine nucleotide exchange factor 4 (Homo sapiens) (UniProt Q8WZA2); experiment: Confirmatory qHTS for antagonist of cAMP-regulated guanine nucleotide exchange factor 4 (EPAC2) (AID 1645885); conditions: EPAC2 Rap1B-BODIPY-GDP exchange fluorescence, biochemical; series mostly up to 114 µM; note: % is set by controls: 0 for no effect and ±100 for the full control effect; nearly all actives have a fitted effect of over 25% in size
[5] = biological target: Rap guanine nucleotide exchange factor 3 (Homo sapiens) (UniProt O95398); experiment: Counterscreen qHTS for antagonist of cAMP-regulated guanine nucleotide exchange factor 3 (EPAC1) (AID 1645888); conditions: Rap1B-BODIPY-GDP nucleotide exchange, fluorescence; series mostly up to 154 µM;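 note: fluorescence loss as bound BODIPY-GDP is released from Rap1B; % of control where 0% means no effect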
Procedure, shortened: (§1)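 Rap1B-BODIPY-GDP 250 nM + GDP 50 uM; cpds 7-pt, final 9.74 nM–152 uM (activator mode) or from 7.32 nM upwards (inhibitor mode); RT; FI 480/540 nm at 5 and 30 min, then ± cAMP, reread.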

[6] = biological target: Rap guanine nucleotide exchange factor 3 (Homo sapiens) (UniProt O95398); experiment: Counterscreen qHTS for agonist of cAMP-regulated guanine nucleotide exchange factor 3 (EPAC1) (AID 1645889); conditions: EPAC1 Rap1B-BODIPY-GDP exchange, fluorescence; series mostly up to 154 µM; note: % of control where 0% means no effect; nearly all actives have a fitted effect of over 40% in size
Procedure, shortened: as §1

Rap guanine nucleotide exchange factor 3 (Homo sapiens), sequence (O95398 whole entry, looked up): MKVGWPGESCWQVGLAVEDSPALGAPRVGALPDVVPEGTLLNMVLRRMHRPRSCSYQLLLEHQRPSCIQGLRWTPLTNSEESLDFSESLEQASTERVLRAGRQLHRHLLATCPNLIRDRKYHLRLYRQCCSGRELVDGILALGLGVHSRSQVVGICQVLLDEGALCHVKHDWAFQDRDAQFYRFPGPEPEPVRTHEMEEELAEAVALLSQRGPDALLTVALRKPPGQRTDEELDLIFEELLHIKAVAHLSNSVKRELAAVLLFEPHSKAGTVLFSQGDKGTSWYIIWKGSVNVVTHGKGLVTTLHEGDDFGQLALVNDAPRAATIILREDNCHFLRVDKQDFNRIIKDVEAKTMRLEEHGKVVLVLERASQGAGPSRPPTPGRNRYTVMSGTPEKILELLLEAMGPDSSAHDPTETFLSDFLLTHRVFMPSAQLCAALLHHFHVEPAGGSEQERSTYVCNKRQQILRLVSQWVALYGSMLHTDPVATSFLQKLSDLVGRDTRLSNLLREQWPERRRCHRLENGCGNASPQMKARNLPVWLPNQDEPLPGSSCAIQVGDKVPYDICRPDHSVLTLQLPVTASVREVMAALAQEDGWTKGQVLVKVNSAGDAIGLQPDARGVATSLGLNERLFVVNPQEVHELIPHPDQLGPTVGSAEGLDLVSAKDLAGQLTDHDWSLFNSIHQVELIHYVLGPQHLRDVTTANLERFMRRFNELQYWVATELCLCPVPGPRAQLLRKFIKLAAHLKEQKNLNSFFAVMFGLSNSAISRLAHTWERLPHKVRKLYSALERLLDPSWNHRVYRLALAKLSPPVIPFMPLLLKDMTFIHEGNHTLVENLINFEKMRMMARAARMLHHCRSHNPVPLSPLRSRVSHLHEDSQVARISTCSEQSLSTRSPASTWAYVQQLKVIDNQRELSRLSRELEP
Rap guanine nucleotide exchange factor 4 (Homo sapiens), sequence (Q8WZA2 whole entry, looked up): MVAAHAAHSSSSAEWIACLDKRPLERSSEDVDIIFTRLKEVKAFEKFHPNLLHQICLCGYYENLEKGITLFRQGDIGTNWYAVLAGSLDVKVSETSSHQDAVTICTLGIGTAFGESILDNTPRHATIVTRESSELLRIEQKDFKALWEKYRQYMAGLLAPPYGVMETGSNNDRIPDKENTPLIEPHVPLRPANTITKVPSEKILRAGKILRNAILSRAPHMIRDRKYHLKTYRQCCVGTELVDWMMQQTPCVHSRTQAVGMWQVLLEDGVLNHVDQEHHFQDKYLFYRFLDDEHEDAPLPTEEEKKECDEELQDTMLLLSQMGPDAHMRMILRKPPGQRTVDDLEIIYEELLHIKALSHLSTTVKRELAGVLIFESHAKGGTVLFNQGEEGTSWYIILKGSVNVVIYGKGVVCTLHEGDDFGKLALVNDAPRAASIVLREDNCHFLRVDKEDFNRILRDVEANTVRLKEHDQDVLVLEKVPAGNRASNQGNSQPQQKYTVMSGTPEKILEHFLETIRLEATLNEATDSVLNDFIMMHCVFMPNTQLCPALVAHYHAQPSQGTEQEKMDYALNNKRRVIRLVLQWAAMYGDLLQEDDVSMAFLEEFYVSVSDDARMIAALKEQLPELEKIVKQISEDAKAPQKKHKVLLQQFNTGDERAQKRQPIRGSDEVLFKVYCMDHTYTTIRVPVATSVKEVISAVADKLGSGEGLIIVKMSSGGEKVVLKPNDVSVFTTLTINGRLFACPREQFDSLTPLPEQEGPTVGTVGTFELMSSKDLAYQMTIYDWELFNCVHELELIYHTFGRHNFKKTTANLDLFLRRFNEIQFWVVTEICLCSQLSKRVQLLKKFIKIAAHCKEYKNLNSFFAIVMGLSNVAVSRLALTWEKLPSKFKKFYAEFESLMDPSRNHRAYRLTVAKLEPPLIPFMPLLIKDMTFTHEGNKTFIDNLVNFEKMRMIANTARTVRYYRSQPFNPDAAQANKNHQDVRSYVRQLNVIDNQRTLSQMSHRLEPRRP
Tyrosyl-DNA phosphodiesterase 1 (Homo sapiens), sequence (Q9NUW8 whole entry, looked up): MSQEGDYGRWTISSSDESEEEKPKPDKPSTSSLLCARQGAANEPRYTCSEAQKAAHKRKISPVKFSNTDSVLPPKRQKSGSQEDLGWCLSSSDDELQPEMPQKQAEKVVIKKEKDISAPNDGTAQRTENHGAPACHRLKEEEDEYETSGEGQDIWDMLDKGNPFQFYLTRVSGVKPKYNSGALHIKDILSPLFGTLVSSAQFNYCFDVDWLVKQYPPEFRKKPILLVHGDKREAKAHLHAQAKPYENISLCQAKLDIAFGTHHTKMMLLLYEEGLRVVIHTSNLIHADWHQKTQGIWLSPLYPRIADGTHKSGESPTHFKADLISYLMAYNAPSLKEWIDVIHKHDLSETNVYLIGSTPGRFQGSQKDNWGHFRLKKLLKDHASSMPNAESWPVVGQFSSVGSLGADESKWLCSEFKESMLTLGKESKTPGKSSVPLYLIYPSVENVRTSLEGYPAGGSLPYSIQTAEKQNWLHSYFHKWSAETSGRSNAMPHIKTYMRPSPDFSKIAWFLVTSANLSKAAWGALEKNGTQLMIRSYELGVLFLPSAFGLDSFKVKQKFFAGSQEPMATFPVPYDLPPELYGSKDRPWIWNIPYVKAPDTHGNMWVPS

Cn1cccc1/C=C1\C(=O)NC(=O)N(Cc2ccco2)C1=O
inactive: Potency [2] | activation [3] 8.15% [at 17.1 µM, percent relative to cAMP agonist control] | activity change, negative = inhibition [4] -7.91% [at 12.7 µM] | activity change, negative = inhibition [5] -2.64% [at 30.8 µM] | activation [6] 7.31% [at 30.8 µM]
active: Potency [1] 14.1 µM

O=C1NC(=O)N(CCc2ccc(F)cc2)C(=O)/C1=C/c1ccco1
inactive: Potency [2] | activation [3] 1.5% [at 17.1 µM, percent relative to cAMP agonist control] | activity change, negative = inhibition [4] -8.03% [at 12.7 µM] | activity change, negative = inhibition [5] -2.28% [at 30.8 µM] | activation [6] 10.6% [at 30.8 µM]

Cc1cccc(C)c1-n1nnnc1C(c1ccccc1OC(F)(F)F)N1CCC(n2c(=O)[nH]c3ccccc32)CC1 (stereo not given)
inactive: Potency [2] | Potency [3] | Potency [4] | outcome [5] | Potency [6]

O=[N+]([O-])c1ccc(N(CCO)CCO)c2c1no[n+]2[O-]
inactive: Potency [2] | Potency [3] | outcome [5] | Potency [6]

NC(=O)c1ccc(N=Cc2c(O)n(Cc3ccco3)c(=O)[nH]c2=O)cc1
inactive: Potency [2] | Potency [3] | Potency [4] | outcome [5] | Potency [6]
active: Potency [1] 14.1 µM

O=C1NC(=O)N(Cc2ccco2)C(=O)/C1=C/c1cccn1CCOc1ccccc1Cl
inactive: Potency [2] | Potency [3] | Potency [4] | outcome [5] | Potency [6]

O=C1NC(=O)N(Cc2ccc(F)cc2)C(=O)/C1=C\C=C\c1ccco1
inactive: Potency [2] | activation [3] 3.22% [at 17.1 µM, percent relative to cAMP agonist control] | activity change, negative = inhibition [4] -5.04% [at 12.7 µM] | activity change, negative = inhibition [5] 6.52% [at 30.8 µM] | activation [6] 7.61% [at 30.8 µM]

CCOC(=O)c1c(-c2ccccc2)oc2ccc(OC(=O)N(C)C)cc12
inactive: Potency [2] | Potency [3] | Potency [4] | Potency [6]

NS(=O)(=O)c1ccc(-c2ccc(C=C3C(=O)NC(=O)NC3=O)o2)cc1
inactive: Potency [2] | Potency [3] | Potency [4] | outcome [5] | Potency [6]
